Hits are enriched below; roughly 8% of the tested compounds scored in any of these assays.
KB-V1 cytotox = KB-V1 MDR subline cytotoxicity. KB-V1 MDR cells viability, CellTiter-Glo, 72 h. Potency, µM (series often up to 46.1 µM), usual class: cytotoxic. 400,000 compounds, 3.4% hits; note: % is set by controls: 0 for no effect and ±100 for the full control effect; nearly all actives have a fitted effect of over 60% in size
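Compound-treated KB-V1 multidrug-resistant cells, 72 h, 37 degrees C; viability by CellTiter-Glo. Fitted qHTS curves give the values.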
HT1080NT lethal = kills 2HG-producing HT-1080-NT fibrosarcoma cells. HT-1080-NT fibrosarcoma viability, CellTiter-Glo ATP luminescence, 48 h. AID 686970. 360,000 compounds, 1.6% hits. Potency, µM (top dose mostly 46.1 µM), inactives show at the top dose activity, negative = less viability, usual class: cytotoxic;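 note: NT is the 2HG producing partner of a matched IDH1 knockdown line; 0% = DMSO-treated cells and -100% = media-only wells without cells; nearly all actives have a fitted effect of over 55% in size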
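Toxicity toward the 2HG-producing NT line was scored as %Activity, normalised to DMSO and no-cell wells, from CellTiter-Glo luminescence after 48 hours' treatment.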
KB-3-1 cytotox = KB-3-1 parental cell cytotoxicity; Potency, µM (top dose mostly 46.1 µM), actives largely listed as cytotoxic; 400,000 compounds, 1.4% hits; KB-3-1 viability, CellTiter-Glo ATP luminescence, 72 h; AID 1347075; note: % is set by controls: 0 for no effect and ±100 for the full control effect; nearly all actives have a fitted effect of over 60% in size
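Parental KB-3-1 viability, qHTS format: 72 h compound exposure, 37 °C; CellTiter-Glo; media-only wells and DMSO plates as controls; concentration-effect fits on corrected data.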
HT1080 IDH1KD tx = HT-1080 IDH1 knockdown cell toxicity (counter line); 360,000 compounds, 2% hits; AID 686971; Potency, µM (titrated, usually from 46.1 µM), for inactives: at the top dose activity, negative = toxicity, actives largely listed as cytotoxic; HT-1080 IDH1 knockdown viability, ATP luminescence, 48 h;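 note: 0% = DMSO wells and -100% = cell-free medium wells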
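Assay cells: HT-1080 with IDH1 knockdown, 750 per well, RPMI/5% FBS. Exposure: 48 h at 37 °C following 2 h pre-incubation. Read: CellTiter-Glo luminescence; fitted concentration-response, curve class assigned.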
MCF10A rereplic = induces DNA re-replication in MCF 10a normal breast cells; 350,000 compounds, 2.9% hits; MCF 10A DNA re-replication, Hoechst nuclear intensity, 48 h; AID 624296; Potency, µM (titrated, usually from 46.1 µM), without a hit: at the highest dose activity, positive = re-replication, most hits filed as activators; note: % of control where 0% means no effect; nearly all actives have a fitted effect of over 50% in size
SW480 rerep = inducers of DNA re-replication in SW480 colon cancer cells | 340,000 compounds, 1.8% hits | SW480 DNA re-replication, Hoechst DNA content imaging, 48 h | Potency, µM (highest dose often 46.1 µM), inactives show at the top dose re-replication activation, actives largely listed as activators; note: % of control where 0% means no effect; nearly all actives have a fitted effect of over 55% in size
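First, 250 cells per well were seeded. Next, compound or vehicle (23 nL) was pinned in, plates sat 48 hr at 37 C. Finally Hoechst was added for 40 min before fluorescence scanning.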
* hit, by the source's call; i = inactive; ? = inconclusive; / = no result shown; [ ] = dose if it differs, or a comment. Calls come from the whole dose curve; as a rule, active = well fitted curve in the direction sought with a large enough effect; inconclusive = small, poorly fitted or top-dose-only effect, or another doubt; inactive = no such curve, though single readings can be large; an effect the other way counts as inactive or inconclusive. Potency is the fitted concentration of half-maximal effect.

SMILES	KB-V1 cytotox	HT1080NT lethal	KB-3-1 cytotox	HT1080 IDH1KD tx	MCF10A rereplic	SW480 rerep
CC(=O)C1=C(C)OC(N)=C(C#N)C1c1cccc([N+](=O)[O-])c1 (stereo not drawn)	i	-3%	i	-9%	-6%	0%
COc1cccc(C2CN(c3ccc(F)cc3F)N=C2c2cccs2)c1OC (stereo not drawn)	i	-12%	i	-3%	?	4.1µM*
COc1ccc(NC(=O)Cn2c(=O)n(-c3cccc(C)c3)c(=O)c3c2c2cc(C)ccc2n3C)cc1Cl	i	/	i	/	/	/
O=C(CSc1ncc2c(n1)-c1ccccc1N(Cc1ccc(F)cc1)S2(=O)=O)c1ccc(Cl)cc1	i	/	i	/	/	/
CCOC(=O)C1CCN(C(=O)CCS(=O)(=O)Cc2ccccc2)CC1	i	9%	i	7%	3%	-1%
CCOc1ccccc1NC(=O)C1CCCN1C(=O)c1cccs1 (stereo not drawn)	i	10%[9.24 µM]	i	10%	-6%	7%
O=C(Cc1csc(Nc2nc(=S)[nH]c3ccccc23)n1)NCCCN1CCN(c2ccccc2F)CC1	15µM*	21µM*	?	21µM*	7.3µM*	18µM*
O=C(CS(=O)(=O)c1cccc2nsnc12)N1CCN(c2ccc(F)cc2)CC1	?	/	i	/	/	/
O=C(NCCc1nc2ccccc2n1CCOc1ccc2ccccc2c1)C1CCCCC1	i	/	i	/	/	/
CCOC(=O)c1cc(S(=O)(=O)N2CCN(c3ccc(OC)cc3)CC2)[nH]n1	i	/	i	/	/	/
CCc1ccc(-n2c(C)nnc2SCc2nc(-c3ccc(OC)cc3)no2)cc1	i	/	i	/	/	/
C=CC[C@H](CC(=O)N[C@H](CO)Cc1ccccc1)C(=O)N[C@@H](COC(=O)[C@@H](CC=C)CC(=O)OC(C)(C)C)Cc1c[nH]c2ccccc12	i	-20%	?	?	29%	15%
CC(C)C1C(=O)N(Cc2cn(CCC3OCCO3)nn2)CCS(=O)(=O)N1Cc1ccc(-c2ccc(Cl)c(Cl)c2)cc1 (stereo not drawn)	i	?	?	18µM*	/	/
COc1ccccc1CNS(=O)(=O)c1ccc(-c2cc(C)no2)cc1	?	4.1µM*	1.3µM*	2.1µM*	?	-4%
CCOC(=O)c1c(SCC(=O)Nc2nc3ccc(C)cc3s2)nc(=O)[nH]c1C	?	/	i	/	/	/
O=C1Cc2c([nH]c3ccc([N+](=O)[O-])cc23)-c2ccccc2N1	?	-10%	0.82µM*	2.1µM*	?	?
O=C(CN1N=C(c2ccccc2)CCC1=O)NCCN1CCc2ccccc2C1	9.2µM*	-2%	i	0%	-5%	-10%
Cc1ccc(C)c(N2CCN(CCCNC(=O)Cn3cc4c(n3)CCCCC4)CC2)c1	21µM*	?	?	-26%	?	13%
Fc1ccc(-c2nn(-c3ccc(Cl)cc3)c3c2cnc2ccc(F)cc23)cc1	i	/	i	/	/	/
CCCCOc1ccc(C(=O)Nc2ccc(N3CCN(C(=O)C(C)C)CC3)cc2)cc1	i	-5%	i	-17%	2%	2%
CC1CCc2nc(NC(=O)CN3CCN(Cc4ccc5c(c4)OCO5)CC3)sc2C1 (stereo not drawn)	i	?	?	?	13µM*	2%
COc1cc2nc(C3CCC3)n(NC(=O)COc3ccccc3)c(=O)c2cc1OC	?	7.1µM*	i	1%	?	14%
O=C(Nc1cccc(S(=O)(=O)N2CCCCC2)c1)c1ccccc1NS(=O)(=O)c1ccc(F)cc1	21µM*	?	?	23µM*	?	?
COc1cc(OC)c(/C=C/c2ccccn2)c(OC)c1	i	/	5.2µM*	/	/	/
O=C(CCl)Nc1ccccc1Sc1ccccc1	i	-7%	i	-3%	?	-6%
Cn1c(CNc2ccccn2)c(C#N)c2ccccc21	23µM*	-13%	i	-22%	-2%	7%
COc1cccc(N2C(=O)CSC23C(=O)N(Cc2ccccc2F)c2ccccc23)c1 (stereo not drawn)	?	/	i	/	/	/
Cc1cccc2c1-c1sc(C(=O)N3CCN(c4ccccc4)CC3)cc1CO2	i	/	i	/	/	/
